Test in all cases: NCI-60 one-dose screen, 48 h (100 = growth as untreated, 0 = no growth, -100 = all killed)
What all share (conditions): 10 µM unless noted

Assay [1] relates to SK-MEL-2 melanoma.
In assay [2] the test system is SN12C renal.
In assay [3] the test system is UO-31 renal.
Assay [4] has as its system TK-10 renal.
In assay [5] the test system is ACHN renal.
In assay [6] the test system is A498 renal.
Assay [7] deals with CCRF-CEM leukemia.
Assay [8] deals with MOLT-4 leukemia.
Assay [9] relates to CAKI-1 renal.

Structures are written as SMILES. About 83,000 compounds went through this panel and 20% of them were active in at least one assay; those are over-represented in the sample as a whole.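 Growth was measured after 48 h exposure to one concentration of compound in 96-well plates. Values under 10 count as active.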 A number with no mark means an inactive call. Active and inactive are the calls of the source.

For `CC1=C(C(=O)Nc2ccc(F)cc2)C(c2ccc(Cl)cc2)C2=C(CC(C)(C)CC2=O)N1` (stereo not given), the growth in assay [1] was 97.5%; in [2], 86.7%; in assay [3] it was 64%; in assay [4] it was 113%; in assay [5] it was 94.4%; in assay [6], 54.4%. Further, the growth in [7] is 78.8%; in assay [8], 73.1%.

On to `COc1ccc(-c2[nH]nc(N)c2-c2cc(OC)c(OC)c(OC)c2)cc1`, for which the growth in assay [1] was 42.5%; in [2], 33%; in assay [3], 20.4%; in assay [4] it was 34.9%; in [5], 25.5%; in assay [6], -8.24% (active). The growth in assay [7] is -5.92% (active); in assay [8], -2.96% (active).

`Oc1ccc(Cl)cc1-c1cc(-c2ccccc2Cl)[nH]n1`: the growth is 77.5% in assay [1]; 69.5% in assay [2]; 38.6% in assay [3]; 86.8% in assay [4]; 59% in assay [5]; 96.1% in assay [6]. Besides, in assay [8], the growth was 28.5%.

For `CC(C)CC(NC(=O)C(CCCN=C(N)N)NC(=O)OCc1ccccc1)C(=O)NC(CNC(=O)/C=C/c1ccccc1)C(C)C` (stereo not given), the growth in [1] is 113%; in assay [2], 99.6%; in assay [3], 93%; in assay [4] it was 107%; in assay [5], 91.9%; in assay [9], 90%. In assay [8], the growth was 97.5%.

`O=C(CS)OCC(COC(=O)CS)(COC(=O)CS)COC(=O)CS`: the growth in assay [1] is 40.6%; in assay [2] it was 90.2%; in assay [3] it was 93.5%; in assay [4], 113%; in assay [5] it was 93.9%; in [9], 96.5%. The growth in assay [6] was 104%; in [8] it was 3.08% (active).

As for `O=C(/C=C/c1ccccc1)n1c(-c2ccccc2)nc2ccccc21`, the growth in assay [1] is 112%; in assay [2] it was 101%; in [3], 89.8%; in assay [4], 101%; in [5] it was 104%; in assay [9] it was 107%. Besides, the growth in [6] was 85.8%; in [7] it was 97.8%; in assay [8], 99.1%.

As for `Brc1ccccc1Cn1c(-c2cncs2)nc2ccccc21`, the growth in assay [1] was 95.4%; in assay [2], 85.1%; in assay [3] it was 44.9%; in assay [4], 82.6%; in assay [5], 72.8%; in assay [9] it was 74.4%. Besides, the growth is 78% in [7] and 77.6% in assay [8].

Consider `[O-]/[N+](=C\c1ccccc1)CC1(O)CCCCC1`, for which the growth is 111% in [1]; 94.5% in assay [2]; 96.3% in assay [3]; 103% in [4]; 99.2% in [5]; 82.9% in assay [6]. Further, the growth in assay [7] was 101%; in assay [8] it was 106%.

For `C/C(=N\OC(=O)Nc1ccccc1)c1ccccc1`, the growth was 111% in assay [1]; 94.8% in assay [2]; 88.7% in assay [3]; 115% in assay [4]; 106% in assay [5]; 39.4% in assay [6]. The results for the growth in assay [7] and in [8] were 99.1% and 94%, respectively.

For `N=C(N)c1ccc(-c2ccc(-c3cc(Cl)cc(Cl)c3)o2)nc1`, the growth in [1] was -71.8% (active); in assay [2], -79.9% (active); in [3], -76.6% (active); in assay [4] it was -88.5% (active); in assay [5], -90.6% (active); in assay [6] it was 61.8%. For the same molecule, the values for the growth in assay [7] and in assay [8] were -37.9% (active) and -55.1% (active), respectively.

Regarding `C=CC[C@]1(O)CC[C@H]2[C@@H]3CCc4cc(O)ccc4[C@H]3CC[C@@]21C`, the growth was 90.6% in [1]; 96.1% in assay [2]; 85.7% in [3]; 107% in assay [4]; 94.5% in assay [5]; 103% in [9]. Also, the growth in [6] was 97.2%; in [8], 62%.

With `COc1ccc(-c2nsc3c2NC(=O)CC3c2ccc3c(c2)OCO3)cc1` (stereo not given), the growth in [1] was 26.4%; in assay [2], 55.8%; in assay [3], 33.6%; in assay [4], 32.3%; in assay [5], 50.3%; in [9], 26.1%. For the same molecule, the growth in [7] is 3.82% (active); in assay [8], 18.4%.

For `CC(=O)c1ccc(-n2c(-c3cc(-c4ccsc4)n[nH]3)n[nH]c2=S)cc1`, the growth is 86.9% in assay [1]; 98.3% in [2]; 89.5% in assay [3]; 98% in [4]; 88.4% in [5]; 92.7% in assay [9]. Further, the growth in assay [6] is 111%; in assay [8], 87.6%.

For `Clc1ncnc2scc(C3COc4ccccc4O3)c12` (stereo not given), the growth in [1] is 107%; in assay [2], 86.6%; in assay [3] it was 59.5%; in assay [4], 110%; in [5] it was 96.2%; in assay [9] it was -18.7% (active). The growth in [7] is 22.3%; in assay [8], 74.7%.

For the molecule `CCn1c(CN2CCN(Cc3ccccc3)CC2)nc2cc(NC(=O)c3cccs3)ccc21`, the growth was -50.1% (active) in assay [1]; -87.6% (active) in assay [2]; -96.7% (active) in assay [3]; -94.1% (active) in [4]; -79.2% (active) in [5]; -92.5% (active) in [9]. Moreover, the results for the growth in assay [6], in [7] and in assay [8] were -91.6% (active), -39.2% (active) and -11.3% (active), respectively.

`Cc1ccc(Nc2nc(NCCO)c3ccccc3n2)cc1C`: the growth was 39.5% in assay [1]; 21.5% in [2]; 24.6% in assay [3]; 38.5% in assay [4]; 33.1% in assay [5]; 2.38% (active) in assay [9]. Also, the values for the growth in assay [6], in assay [7] and in assay [8] were -11.9% (active), 8.3% (active) and 24.1%, respectively.

In the case of `Cc1cc(C)cc(Nc2cc(C)nc3nc(C(F)(F)F)nn23)c1`, the growth in assay [1] is 22.6%; in assay [2] it was 31.9%; in assay [3], 2.04% (active); in assay [4], 46.1%; in assay [5] it was 28.6%; in assay [6] it was 67%. In addition, the growth is 16.9% in assay [7] and 18.4% in assay [8].

`COc1ccc(C2=CC(c3ccc(OC)cc3Br)N3C=CSC3=N2)cc1` (stereo not given): the growth in assay [1] is 109%; in assay [2], 57.6%; in assay [3] it was 37.7%; in assay [4] it was 72%; in assay [5] it was 71.4%; in assay [7], 26.9%. In [8], the growth is 36.7%.

In the case of `Cc1cc(NC(=O)C2c3ccccc3C(=O)N(CC(C)C)C2c2cccs2)no1` (stereo not given), the growth is 50.7% in assay [1]; -30.9% (active) in assay [2]; -89.7% (active) in [3]; -5.69% (active) in [4]; 0.299% (active) in assay [5]; -40.1% (active) in [9]. The growth in assay [6] is 113%; in assay [7], -13% (active); in [8] it was 16.7%.

On to `CC1=C(C(=O)Nc2ccc(F)cc2)C(c2ccccc2)C2=C(CC(C)(C)CC2=O)N1` (stereo not given), for which the growth in [1] was 89.4%; in assay [2] it was 70.1%; in assay [3], 60.1%; in [4], 104%; in [5], 82.7%; in assay [9], 64.3%. For the same molecule, the growth in assay [6] is 47.1%; in assay [7], 62.3%; in assay [8], 62.9%.

Take `Nc1c(C(=O)Nc2cccc(Cl)c2)sc2ncc(Br)cc12`: the growth in [1] was 89.6%; in assay [2] it was 82%; in assay [3], 62.2%; in assay [4], 57.9%; in assay [5], 11.4%; in assay [9] it was 90.6%. Besides, the values for the growth in assay [6] and in assay [8] were 96.5% and 87.4%, respectively.

As for `Cc1cc(C)cc(CCCCCCCCCCCCCCCCCC(=O)O)c1`, the growth was 150% in assay [1]; 106% in assay [2]; 89% in assay [3]; 116% in [4]; 98.9% in assay [5]; 100% in [9]. Besides, the growth in [6] is 106%; in [8], 98.3%.

For `Clc1cc(Br)ccc1-c1ccc(CNCC2CCNCC2)o1`, the growth was 76.8% in assay [1]; 86.3% in assay [2]; -58.5% (active) in assay [3]; 32.2% in assay [4]; 3.97% (active) in [5]; 68.6% in assay [9]. Moreover, the growth in assay [6] is 81.8%; in assay [7], 24%; in assay [8] it was 55.6%.

With `CC(C)COC(=O)NC(C)(C)C`, the growth is 93.1% in assay [1]; 110% in assay [2]; 95.6% in [3]; 104% in assay [4]; 104% in assay [5]; 85.4% in assay [8].

Turning to `COS(=O)(=O)CCN(CCOS(C)(=O)=O)S(C)(=O)=O`, the growth in assay [1] is 78.9%; in assay [2], 98.1%; in [3] it was 86.7%; in [4] it was 96.7%; in assay [5] it was 92.9%; in assay [9] it was 96.8%. Further, the growth is 115% in assay [6] and 90.5% in assay [8].

Regarding `CC(=O)[C@H]1CC[C@H]2[C@@H]3CC[C@H]4CC=CC[C@]4(C)[C@H]3CC[C@]12C`, the growth in assay [1] is 79.9%; in assay [2], 96.1%; in assay [3] it was 83.7%; in [4], 85.9%; in assay [5] it was 92.4%; in assay [9], 72.9%. The growth is 103% in assay [6] and 83.9% in [8].

Consider `CC(CN1CCN(CCOCCO)CC1)CN1c2ccccc2Sc2ccc(Cl)cc21` (stereo not given), for which the growth is 80.7% in assay [1]; 69.9% in assay [2]; 50.1% in assay [3]; 74.4% in assay [4]; 69.4% in [5]; 69.4% in assay [9]. In addition, the growth in [6] was 43.9%; in assay [7], 63.2%; in [8], 28.5%.

On to `COc1ccc(C(=O)C(C#N)c2cc(OC)c(OC)c(OC)c2)cc1` (stereo not given), for which the growth is 99.7% in assay [1]; 109% in assay [2]; 96.5% in assay [3]; 94% in assay [4]; 104% in assay [5]; 129% in [9]. In addition, the growth in [7] is 102%; in [8], 88%.

As to `CCC(=O)NC(O)C(Cl)(Cl)C(C)Cl` (stereo not given), the growth in assay [1] was 106%; in [2], 98.8%; in assay [3], 91.5%; in [4] it was 112%; in assay [5], 100%; in assay [9] it was 99.4%. Besides, the growth in assay [8] is 108%.

Turning to `CCN(CC)CCCC(C)N/C(c1cccc(OC)c1)=c1\c(=O)[nH]n(-c2c3ccccc3nc3ccccc23)c(=O)\c1=C(/NC(C)CCCN(CC)CC)c1cccc(OC)c1` (stereo not given), the growth in assay [1] is -75.2% (active); in [2], 5.78% (active); in assay [3] it was -48.5% (active); in assay [4] it was -23% (active); in assay [5] it was -61.8% (active); in assay [9] it was 1.65% (active). Besides, the growth in [6] was -85.9% (active); in [8] it was -22.7% (active).

Consider `COc1ccc(-c2nc(-c3cc(OC)cc(OC)c3)[nH]c2-c2ccc(OC)cc2)cc1`, for which the growth is 29.4% in assay [1]; 70.6% in assay [2]; 36.1% in assay [3]; 62.2% in assay [4]; 41.3% in assay [5]; 44.5% in [9]. Also, the results for the growth in assay [7] and in assay [8] were 11.1% and 14.2%, respectively.

Regarding `CCOP(=O)(O)OP(=O)(O)OCC`, the growth in assay [1] was 128%; in [2], 105%; in assay [3] it was 91.9%; in assay [4], 103%; in assay [5], 97.6%; in [9], 94.3%. Moreover, the growth in assay [6] was 110%; in assay [8], 87.1%.

With `O=c1c2sc3ncc(Cl)cc3c2nnn1-c1cccc(Cl)c1`, the growth was 92.9% in assay [1]; 74.3% in assay [2]; 48.5% in [3]; 93% in assay [4]; 46.1% in assay [5]; 67.4% in [9]. Moreover, the growth in [6] is 63.1%; in assay [8], 90.2%.

Source of the values: PubChem BioAssay (NCI).
